Results reported in the supplement of paper PMC12494721.
Counter-ions that a name gives are not always drawn.

What was measured:
Conditions in all cases: incubation time: 27 h, anaerobic, 37 °C;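 for the amine columns active = adjusted P below 0.05 in both replicates with a change the same way and a mean fold change under 0.8 or over 1.25; inactive = the rest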
[1] = system: Clostridium sporogenes DSM 1664; assay: growth (OD595) fold change vs plate DMSO controls (fold change (ratio)); higher = more growth
In short: (§1)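 Each value is the mean of 2 biological replicates, and fold changes above 1.5 were set to NA. The underlying readings were taken at 595 nm from shaken anaerobic mGAM cultures in 96-well plates after 27 h at 37 °C. They were blank-subtracted, corrected for compound background using 20 µM compound solutions in water, and converted to OD with a calibration factor of 5. Growth is the fold change relative to the median of the plate DMSO controls.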

Escherichia coli IAI1 [2] = assay: as above
In short: as §1

[3] = system: Klebsiella aerogenes DSM 30053; assay: as above
In short: as §1

[4] = system: Ruminococcus gnavus DSM 108212; assay: as above
In short: as §1

[5] = system: Klebsiella aerogenes DSM 30053; assay: fold change of Histamine concentration vs plate DMSO controls (fold change (ratio)); higher = more amine produced, active = hit call of the paper (significant change in both replicates, either direction)
In short: (§2)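 Extracts of whole anaerobic mGAM cultures were analysed for amines by LC–triple-quadrupole MS with dynamic MRM and external calibration curves, with drift corrected within batch. Four gut strains were grown at 37 °C for 27 h in 80 µL wells with compounds at 20 µM final, sweeteners at 50 µM final. Each value expresses fold change over plate DMSO controls. The average of 2 biological replicates is shown.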

[6] = system: Clostridium sporogenes DSM 1664; assay: fold change of Tryptamine concentration vs plate DMSO controls (fold change (ratio)); higher = more amine produced, active = hit call of the paper (significant change in both replicates, either direction)
In short: as §2

[7] = system: Ruminococcus gnavus DSM 108212; assay: as above
In short: as §2

Escherichia coli IAI1 [8] = assay: fold change of Putrescine concentration vs plate DMSO controls (fold change (ratio)); higher = more amine produced, active = hit call of the paper (significant change in both replicates, either direction)
In short: as §2

[9] = system: Klebsiella aerogenes DSM 30053; assay: as above
In short: as §2

Escherichia coli IAI1 [10] = assay: fold change of Cadaverine concentration vs plate DMSO controls (fold change (ratio)); higher = more amine produced, active = hit call of the paper (significant change in both replicates, either direction)
In short: as §2

[11] = system: Klebsiella aerogenes DSM 30053; assay: as above
In short: as §2

[12] = system: Ruminococcus gnavus DSM 108212; assay: fold change of 2-Phenylethylamine concentration vs plate DMSO controls (fold change (ratio)); higher = more amine produced, active = hit call of the paper (significant change in both replicates, either direction)
In short: as §2

| SMILES | growth [1] | growth (Escherichia coli IAI1 [2]) | growth [3] | growth [4] | fold change of Histamine concentration [5] | fold change of Tryptamine concentration [6] | fold change of Tryptamine concentration [7] | fold change of Putrescine concentration (Escherichia coli IAI1 [8]) | fold change of Putrescine concentration [9] | fold change of Cadaverine concentration (Escherichia coli IAI1 [10]) | fold change of Cadaverine concentration [11] | fold change of 2-Phenylethylamine concentration [12] |
| --- | --- | --- | --- | --- | --- | --- | --- | --- | --- | --- | --- | --- |
| O=C(O)COc1nn(Cc2ccccc2)c2ccccc12 [Bendazac] (20 µM) | 1.19 | 1.05 | 1.05 | 1.02 | 0.954 (inactive) | 0.948 (inactive) | 0.986 (inactive) | 0.975 (inactive) | 1 (inactive) | 0.973 (inactive) | 1 (inactive) | 0.993 (inactive) |
| COc1ccc(C(=O)NCc2ccc(OCCN(C)C)cc2)cc1OC [Itopride] (20 µM) | 1.15 | 1.1 | 1.08 | 1.2 | 0.925 (inactive) | 1.05 (inactive) | 1.04 (inactive) | 1.09 (inactive) | 0.98 (inactive) | 0.942 (inactive) | 1.06 (inactive) | 1.04 (inactive) |
| CN(C)CCN(Cc1cccs1)c1ccccn1 [Methapyrilene hydrochloride] (20 µM) | 1.04 | 1 | 1 | 1.2 | 0.994 (inactive) | 1.02 (inactive) | 1.05 (inactive) | 0.892 (inactive) | 0.993 (inactive) | 1.18 (inactive) | 0.985 (inactive) | 1.08 (inactive) |
| C=C1C[C@@]23CC[C@H]4[C@@](C)(CCC[C@@]4(C)C(=O)O[C@@H]4O[C@H](CO)[C@@H](O)[C@H](O)[C@H]4O)[C@@H]2CC[C@]1(O[C@@H]1O[C@H](CO)[C@@H](O)[C@H](O)[C@H]1O[C@@H]1O[C@H](CO)[C@@H](O)[C@H](O)[C@H]1O)C3 [Stevioside] (50 µM) | 0.957 | 1 | 0.995 | 0.976 | 0.984 (inactive) | 0.986 (inactive) | 0.947 (inactive) | 0.989 (inactive) | 0.863 (inactive) | 1.04 (inactive) | 1.1 (inactive) | 0.971 (inactive) |
| NC(=O)N1c2ccccc2CC(=O)c2ccccc21 [Oxcarbazepine] (20 µM) | 0.964 | 1.01 | 0.977 | 1 | 1.07 (inactive) | 0.996 (inactive) | 1.02 (inactive) | 1 (inactive) | 1.01 (inactive) | 1.02 (inactive) | 0.994 (inactive) | 1.01 (inactive) |
| Cc1cc(C#N)cc(C)c1Oc1nc(Nc2ccc(C#N)cc2)nc(N)c1Br [Etravirine] (20 µM) | 1.06 | 1.01 | 1.13 | 1.03 | 1.01 (inactive) | 1.03 (inactive) | 0.995 (inactive) | 1.03 (inactive) | 1 (inactive) | 1.04 (inactive) | 0.981 (inactive) | 1.03 (inactive) |
| COc1cccc(CCc2ccccc2OCC(CN(C)C)OC(=O)CCC(=O)O)c1 (stereo not drawn) [Sarpogrelate hydrochloride] (20 µM) | 1.19 | 0.978 | 1.02 | 0.991 | 0.977 (inactive) | 0.989 (inactive) | 0.97 (inactive) | 1.02 (inactive) | 0.999 (inactive) | 1.03 (inactive) | 0.996 (inactive) | 0.961 (inactive) |
| CCOc1ccccc1OCCN[C@H](C)Cc1ccc(OC)c(S(N)(=O)=O)c1 [(R)-Tamsulosin hydrochloride] (20 µM) | 0.839 | 0.964 | 1.03 | 1.01 | 0.94 (inactive) | 0.98 (inactive) | 1.02 (inactive) | 1 (inactive) | 1.01 (inactive) | 1.01 (inactive) | 1 (inactive) | 0.976 (inactive) |
| Cn1c(=O)c2c(ncn2CC2OCCO2)n(C)c1=O [Doxofylline] (20 µM) | 1.05 | 0.975 | 0.973 | 1.18 | 1.08 (inactive) | 1.05 (inactive) | 1.06 (inactive) | 0.999 (inactive) | 1.01 (inactive) | 1 (inactive) | 0.993 (inactive) | 1.1 (inactive) |
| CC(Oc1c(Cl)cccc1Cl)C1=NCCN1 (stereo not drawn) [Lofexidine] (20 µM) | 1.07 | 1.09 | 1.06 | 1.04 | 0.922 (inactive) | 0.975 (inactive) | 1.03 (inactive) | 1.04 (inactive) | 0.993 (inactive) | 1.01 (inactive) | 1.01 (inactive) | 1.01 (inactive) |
| Clc1ccc2c(c1)C(N1CCNCC1)=Nc1ccccc1O2 [Amoxapine] (20 µM) | 1.21 | 1.03 | 1.01 | 1.37 | 0.961 (inactive) | 0.943 (inactive) | 0.983 (inactive) | 0.994 (inactive) | 0.974 (inactive) | 1.02 (inactive) | 1 (inactive) | 0.952 (inactive) |
| CN(C)[C@@H]1C(=O)C(C(=O)NCNCCCC[C@H](N)C(=O)O)=C(O)[C@@]2(O)C(=O)C3=C(O)c4c(O)cccc4[C@@](C)(O)[C@H]3C[C@@H]12 [Lymecycline] (20 µM) | 0.746 | 1.23 | 0.995 | 0.941 | 1.05 (inactive) | 0.933 (inactive) | 0.996 (inactive) | 1.2 (inactive) | 1.03 (inactive) | 1.11 (inactive) | 0.999 (inactive) | 1.02 (inactive) |
| CC(=O)N[C@H]1[C@H]([C@H](O)[C@H](O)CO)OC(C(=O)O)=C[C@@H]1NC(=N)N [Zanamivir] (20 µM) | 0.953 | 1.02 | 0.977 | 0.992 | 1.01 (inactive) | 1 (inactive) | 1.06 (inactive) | 0.946 (inactive) | 0.962 (inactive) | 0.886 (inactive) | 0.991 (inactive) | 1.09 (inactive) |
| COc1ccc(C(=O)NCc2cccnc2)cc1C(=O)NCc1cccnc1 [Picotamide monohydrate] (20 µM) | 0.983 | 0.972 | 0.998 | 0.842 | 1.07 (inactive) | 1.06 (inactive) | 0.926 (inactive) | 0.989 (inactive) | 1.05 (inactive) | 0.962 (inactive) | 1.02 (inactive) | 0.866 (inactive) |
| NC(=O)OCC(O)COc1ccc(Cl)cc1 (stereo not drawn) [Chlorphensin carbamate] (20 µM) | 1.02 | 1.02 | 0.951 | 1.2 | 0.969 (inactive) | 0.996 (inactive) | 0.995 (inactive) | 1 (inactive) | 0.913 (inactive) | 0.951 (inactive) | 1.02 (inactive) | 1.07 (inactive) |
| COc1cccc2c1C(=O)c1c(O)c3c(c(O)c1C2=O)C[C@@](O)(C(=O)CO)C[C@@H]3O[C@H]1C[C@H](N)[C@H](O)[C@H](C)O1 [Doxorubicin hydrochloride] (20 µM) | 0.843 | 1.02 | 1.03 | 1.25 | 1.04 (inactive) | 0.956 (inactive) | 0.963 (inactive) | 0.958 (inactive) | 0.982 (inactive) | 1.03 (inactive) | 1.02 (inactive) | 0.943 (inactive) |
| Cc1ccc(-c2cc(C(F)(F)F)nn2-c2ccc(S(N)(=O)=O)cc2)cc1 [Celecoxib] (20 µM) | 0.912 | 1.03 | 1 | 1.11 | 1.09 (inactive) | 0.967 (inactive) | 0.927 (inactive) | 1.03 (inactive) | 0.991 (inactive) | 1.06 (inactive) | 0.99 (inactive) | 0.87 (inactive) |
| Nc1ccc(S(=O)(=O)Nc2cnc3ccccc3n2)cc1 [Sulfaquinoxaline sodium salt] (20 µM) | 1.03 | 1.01 | 0.991 | 0.994 | 1.04 (inactive) | 0.987 (inactive) | 0.985 (inactive) | 0.911 (inactive) | 1.02 (inactive) | 1.01 (inactive) | 0.991 (inactive) | 0.981 (inactive) |
| c1ccc2c(CC3=NCCN3)cccc2c1 [Naphazoline hydrochloride] (20 µM) | 0.845 | 0.633 | 0.644 | 0.57 | 1.01 (inactive) | 1.01 (inactive) | 1.01 (inactive) | 0.978 (inactive) | 1 (inactive) | 0.96 (inactive) | 1 (inactive) | 0.994 (inactive) |
| c1ccc2c(c1)Cc1ccccc1-2 [Fluorene] (20 µM) | 1 | 1.04 | 1.07 | 1.09 | 0.932 (inactive) | 0.97 (inactive) | 1 (inactive) | 1.05 (inactive) | 1.02 (inactive) | 0.914 (inactive) | 1.02 (inactive) | 0.967 (inactive) |
| OC(CCN1CCCC1)(c1ccccc1)C1CCCCC1 (stereo not drawn) [Procyclidine hydrochloride] (20 µM) | 0.903 | 1.05 | 1.02 | 0.966 | 0.947 (inactive) | 0.959 (inactive) | 0.894 (inactive) | 1.13 (inactive) | 1.08 (inactive) | 0.831 (inactive) | 1.04 (inactive) | 0.912 (inactive) |
| CCC[C@H](N[C@@H](C)C(=O)N1[C@H](C(=O)O)C[C@@H]2CCCC[C@@H]21)C(=O)OCC [Perindopril] (20 µM) | 0.997 | 1 | 1.05 | 1.21 | 0.997 (inactive) | 0.965 (inactive) | 1.02 (inactive) | 0.914 (inactive) | 1.03 (inactive) | 0.993 (inactive) | 1.01 (inactive) | 0.995 (inactive) |
| Cn1cc([S+](C)[O-])c(=O)c2ccc(F)cc21 (stereo not drawn) [Flosequinan] (20 µM) | 0.995 | 1 | 1.01 | 1.06 | 1.03 (inactive) | 0.946 (inactive) | 0.958 (inactive) | 0.994 (inactive) | 1.02 (inactive) | 1.04 (inactive) | 0.999 (inactive) | 0.938 (inactive) |
| Cn1c([N+](=O)[O-])cnc1COC(N)=O [Ronidazole] (20 µM) | 0.00699 | 1.05 | 0.963 | 0.0625 | 0.617 (active) | 0.0193 (active) | 0.0355 (active) | 0.99 (inactive) | 0.97 (inactive) | 1.17 (inactive) | 1.03 (inactive) | 0.0387 (active) |
